This is a sample that favours compounds with a hit; in the whole collection about 1.9% have one here.
MsrA inh – bovine MsrA enzyme inhibitors, primary screen, biochemical, absorbance, HTS | inhibition, % at 15.5 µM | AID 651718, 2012 | purified bovine MsrA, absorbance read-out | 360,000 tested, 0.75% active; in the data active = inhibition above about 4.5%;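 note: 0% = vehicle wells with enzyme and 100% = reference inhibitor wells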
PLCg1 inh – PLC-gamma1 enzyme inhibitors, primary screen, biochemical, fluorescence, purified enzyme; AID 720700, 2013; 1-phosphatidylinositol 4,5-bisphosphate phosphodiesterase gamma-1 (Homo sapiens), P19174; inhibition, % at 12.2 µM; fluorogenic substrate; 370,000 tested, 0.84% active; in the data active = inhibition above about 9.5%
MsrA act – bovine MsrA enzyme activators, primary screen, biochemical, absorbance, HTS. 360,000 tested, 0.3% active. activation, % at 10.6 µM. purified bovine MsrA, absorbance read-out. Methionine sulfoxide reductase A (Bos taurus); in the data active = activation above about 7.5%;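 note: 0% = vehicle and 100% = reference activator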
PLCb3 inh – human PLC-beta3 inhibitors, primary screen, biochemical, fluorescence; 370,000 tested, 0.18% active; 1-phosphatidylinositol 4,5-bisphosphate phosphodiesterase beta-3 (Homo sapiens), Q01970; AID 720704, 2013; Purified PLC-beta3, fluorogenic substrate; inhibition, % at 12.2 µM; in the data active = inhibition above about 11%;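 note: 0% = median of compound wells on plate and 100% = full blocker control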
MsrA activ conf – bovine MsrA activators, retest, confirmation, biochemical, absorbance, HTS; shares compounds with MsrA act; purified bovine MsrA, absorbance read-out; activation, % at 10.6 µM; 1,000 tested, 12% active; AID 602270, 2012; in the data active = activation above about 4%;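 note: enzyme coupled to thioredoxin and thioredoxin reductase with NADPH; 0% = vehicle wells and 100% = reference activator wells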
The depositor's hits bear a star; . = not tested or not shown.

SMILES | MsrA inh | PLCg1 inh | MsrA act | PLCb3 inh | MsrA activ conf
Cc1ccc(C(=O)Nc2cccc(C(=O)N3CCOCC3)c2)cc1Cl | -0.6 | 0.8 | 20.6* | -6.3 | -3.3
CCCCCCC(=O)NC1CCCCN(Cc2ccccc2C)C1=O (stereo unspecified) | . | 7.1 | . | 0.9 | .
O=C(OCc1ccccc1)N1Cc2ccnnc2CC1c1ccccc1-c1ccc(C(F)(F)F)cc1 (stereo unspecified) | 1.3 | 3.6 | . | -0.9 | .
CC1=C(C)CS(=O)N(c2ccc(S(N)(=O)=O)cc2)C1 (stereo unspecified) | -1.4 | 2.2 | 7.8* | 2.0 | -3.3
Cc1ccc(S(=O)(=O)Nc2cccc3cccnc23)cc1 | -0.8 | -46.3 | 11.1* | -33.6 | -2.0
CC(C)COc1ccc(C/C(N)=N/n2cnnc2)cc1 | -1.0 | 0.4 | 8.0* | 2.8 | -1.7
O=C(OCC(=O)c1c[nH]c2ccccc12)c1ccc([N+](=O)[O-])s1 | 3.8 | -1.4 | 16.4* | -0.6 | 6.6*
O=C(COC(=O)c1cc(S(=O)(=O)NCc2ccccc2)ccc1O)NCc1ccccc1 | 3.7 | -8.1 | -3.7 | -9.7 | .
COc1cccc(C2=Cc3ccc(F)cc3C(CC(C)=O)N2c2ccc(C#CC3(O)CCCCC3)cc2)c1 (stereo unspecified) | 0.6 | -21.5 | 8.1* | -24.2 | -2.0
O=C(COC(=O)c1ccc(Cl)c(S(=O)(=O)N2CCN(c3ccc(F)cc3)CC2)c1)Nc1cccc(Cl)c1 | -0.6 | 1.0 | 11.7* | 1.4 | 1.4
O=C(Nc1ccc2c(c1)OCCO2)C(c1cc2ccccc2o1)N1CCN(C/C=C/c2ccccc2)CC1 (stereo unspecified) | -0.5 | -0.4 | 15.7* | -2.6 | -1.5
CC1(c2nnnn2Cc2ccccc2)CN(S(C)(=O)=O)CC(=O)N1Cc1cccs1 (stereo unspecified) | . | 4.3 | . | 0.8 | .
COc1ccc(-c2csc(/C(C#N)=C/Nc3cc4oc5ccccc5c4cc3OC)n2)cc1 | -0.2 | -0.7 | 13.4* | -1.3 | -0.5
CCN(CC(=O)Nc1ccc(NC(C)=O)cc1)C(=O)C1CC(=O)N(CCc2ccc(OC)c(OC)c2)C1 (stereo unspecified) | 0.2 | 2.1 | -2.4 | -5.5 | .
CC1CN(C(=O)c2cccc(S(=O)(=O)N3CCN(c4ccccc4)CC3)c2)CC(C)O1 (stereo unspecified) | -0.1 | 4.1 | 9.1* | -2.7 | -2.2
CCOC(=O)c1cnc2c(OC)cccc2c1N1CCN(c2ccccc2OC)CC1 | -0.4 | 1.6 | 8.5* | -5.7 | -0.7
Cc1csc(SCC(=O)c2c(N)n(C)c(=O)n(C)c2=O)n1 | -0.1 | 0.2 | 9.7* | -1.2 | -1.7
C[C@@H]1CN([C@@H](C)CO)C(=O)CCCn2cc(nn2)CO[C@H]1CN(C)C(=O)NC1CCCCC1 | -0.9 | 0.1 | . | -11.6 | .
CCCn1c(=O)c2ccccc2n2c(SCC(=O)c3ccccc3)nnc12 | -0.1 | -2.6 | 12.3* | -0.2 | -3.3
O=C(NC1CCCC1)[C@@H]1CCCN1C(=O)[C@@H](NC(=O)N1CCOCC1)c1ccccc1 | 0.0 | 1.8 | . | 6.7 | .
CCN(CC)CC(O)COc1ccccc1C(=O)CCc1ccccc1 (stereo unspecified) | -0.2 | 0.6 | -0.8 | 1.6 | .
COc1ccc(OC)c2nc3c(C(=O)NCCN(C)C)cccc3nc12 | -0.1 | -0.3 | 20.6* | 2.4 | 11.7*
COc1cccc(C(C)(O)c2nc(-c3cccc(NC(C)=O)c3)cs2)c1 (stereo unspecified) | -0.8 | -0.3 | -1.3 | -0.4 | .
CCOc1cc(/C=N/NC(=O)C(OC)c2ccccc2)ccc1O (stereo unspecified) | 3.8 | -10.7 | -9.0 | -15.7 | .
CC(C)(C)c1ccc(-c2nnc(SCc3cccc4ccccc34)n2Cc2ccco2)cc1 | . | 3.5 | . | 3.2 | .
SMILES | MsrA inh | PLCg1 inh | MsrA act | PLCb3 inh | MsrA activ conf
Cc1[nH]c2ccccc2c1CC(=O)Nc1ccc(Nc2ccncc2)cc1 | 0.7 | -15.6 | . | -17.9 | .
O=S1(=O)c2ccc(N3CCC[C@@H]3CO)cc2OCCCN1C1CC1 | . | -5.2 | . | -23.4 | .
Cc1ccc(NC(=O)CSCc2ccco2)cc1 | 0.3 | 0.8 | -5.2 | -2.1 | .
FC(F)(F)c1cc(Oc2ccccc2)nc(-c2ccccn2)n1 | -0.5 | 2.9 | 9.7* | 1.9 | -3.0
COc1ccc(Cn2nnnc2C(c2cccs2)N2CCOCC2)cc1 (stereo unspecified) | 0.0 | 4.4 | 7.8* | 6.0 | -1.0
O=C(NCc1ccccc1)c1ccc2c(=O)n(CC3CCCO3)c(=S)[nH]c2c1 (stereo unspecified) | 0.9 | -4.3 | 12.8* | -0.4 | 3.1
CCN1CCN(c2ccc(S(=O)(=O)N3CCCCC3)cc2NC(=O)c2cccc(C)c2)CC1 | -0.5 | 5.6 | 9.3* | -4.5 | -1.8
NC(=O)c1ccc(=O)n(Cc2ccc(F)c(F)c2)c1 | 0.2 | 3.2 | 8.0* | -7.7 | -0.7
CO/N=C/c1ccc(N2CCCC2)c([N+](=O)[O-])c1 | 2.9 | 0.8 | 17.2* | 0.8 | 5.8*
O=C(COC(=O)c1cc(F)cc(F)c1)Nc1cccnc1Cl | -0.9 | 1.9 | 9.1* | 0.2 | -3.5
Cc1noc(C)c1COc1ccccc1C(=O)NCCc1ccc(S(N)(=O)=O)cc1 | -0.1 | -1.7 | 7.8* | -6.1 | -2.0
OC(c1ccccc1)(c1ccccc1)C1CCN(CCCOc2ccc(-c3cncnc3)cc2)CC1 | -0.7 | 2.2 | . | 2.5 | .
CC1CS(=O)(=O)CCN1N=Cc1ccc([N+](=O)[O-])o1 (stereo unspecified) | 0.3 | -6.8 | 10.3* | -8.7 | -1.7
CCCCN(CC)C(=O)c1cc2c(=O)n3cccc(C)c3nc2s1 | 0.8 | -298.5 | 10.3* | -424.7 | -2.5
CN(C)CCCn1c2c(c(SCC(=O)Nc3cccc4ccccc34)nc1=O)CCCC2 | -0.7 | -12.3 | 11.2* | -17.1 | 0.5
COc1cc2c(cc1NC(=O)CSc1nnc(-c3cnccn3)n1-c1ccc(C)cc1)oc1ccccc12 | . | 0.6 | . | 0.3 | .
Clc1ccc(/C=N/Nc2ncnc3nc[nH]c23)cc1 | 3.9 | -0.8 | -3.3 | -1.6 | .
C=CCn1c(=NC(=O)c2ccc(S(=O)(=O)N3CCc4ccccc4C3)cc2)sc2cc(S(N)(=O)=O)ccc21 | 2.9 | -187.6 | -6.8 | -256.4 | .
COc1ccc(C(CC(=O)N2CCCC2)C(C)C)cc1 (stereo unspecified) | -1.0 | 2.1 | -8.2 | 4.1 | .
COc1ccc([C@H]2CN(CCc3ccccc3)C(=O)[C@@H]2CC(=O)Nc2ccccc2)cc1 | 0.3 | -0.2 | -1.7 | -2.1 | .
O=C(/C=C(\Nc1ccc(Cl)c(C(F)(F)F)c1)c1ccccc1)c1ccccc1 | 0.0 | 1.4 | . | 3.8 | .
O=C(O)COc1c(-c2ccco2)oc2ccccc2c1=O | 3.3 | -78.2 | -4.0 | -80.7 | .
COc1ccc(O)c(/C=N/NS(=O)(=O)c2ccc(C)cc2)c1 | 1.4 | -42.1 | -2.7 | -46.4 | .
CN(CC(=O)Nc1ccccc1N1CCOCC1)S(=O)(=O)c1ccc(Cl)cc1 | -0.2 | -0.2 | 8.0* | 0.4 | 5.5*
Cc1ccc(C)c(N2CCN(S(=O)(=O)c3c(C(=O)N4CCCCC4)c(C)n(C)c3C)CC2)c1 | 0.8 | 3.5 | 8.2* | -4.1 | -1.9
CO/N=C/c1ccc(Sc2ccc(C)cc2)c([N+](=O)[O-])c1 | 1.3 | 4.7 | 2.4 | 3.4 | .
Nc1ccn([C@@H]2O[C@H](C(=O)N[C@H](Cc3ccccc3)C(=O)N3CCSC3)[C@@H](O)[C@H]2O)c(=O)n1 | -0.2 | 3.1 | . | 5.9 | .

Source: PubChem (The Scripps Research Institute Molecular Screening Center)
